# Screens deposited in PubChem BioAssay by National Center for Advancing Translational Sciences (NCATS).
# TrxR1 substrate: rat thioredoxin reductase 1 substrate activity; O89049; purified TrxR1 substrate turnover, NADPH consumption readout; Potency, µM (titrated, usually from 114 µM), inactives show top-dose activity change, negative = substrate turnover; hit rate 0.01% among 390,000; AID 588456; further: potency means the concentration at half of the fitted maximal effect; nearly all actives have a fitted effect of over 50% in size
#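 Rat TrxR1, dispensed at 90 nM, was prereduced with 400 uM NADPH (final) for 5 min at ~22 deg C, then incubated with compound 15 min before 400 uM selenite. A first-read NADPH fluorescence drop versus no-compound background flagged substrates.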
# GALK inh: blocks human galactokinase activity; P51570; Purified GALK, Kinase-Glo residual ATP luminescence; Potency, µM (doses to about 57.5 µM), for inactives: at the top dose activity change, negative = inhibition, actives largely listed as inhibitors; hit rate 0.007% among 270,000; further: potency means the concentration at half of the fitted maximal effect
#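 Human GALK (5 nM) with 35 uM ATP and 100 uM galactose in 20 mM HEPES pH 8.0, 5 mM MgCl2, 60 mM NaCl, 1 mM DTT, 0.01% BSA. After 1 h at room temperature, leftover ATP was read by Kinase-Glo Plus luminescence.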
# RORg inh: inhibitors of mouse ROR gamma transcriptional activity | Potency, µM (highest dose often 53.6 µM), inactives show top-dose activity change, negative = inhibition, hits mostly inhibitors | AID 2551 | Drosophila S2 Gal4-RORgamma UAS-luciferase reporter, 20 h | P51450 | hit rate 5.4% among 310,000; further: potency means the concentration at half of the fitted maximal effect; nearly all actives have a fitted effect of over 60% in size
# Target sequence (P51450 whole entry, looked up, the tested form may be a part): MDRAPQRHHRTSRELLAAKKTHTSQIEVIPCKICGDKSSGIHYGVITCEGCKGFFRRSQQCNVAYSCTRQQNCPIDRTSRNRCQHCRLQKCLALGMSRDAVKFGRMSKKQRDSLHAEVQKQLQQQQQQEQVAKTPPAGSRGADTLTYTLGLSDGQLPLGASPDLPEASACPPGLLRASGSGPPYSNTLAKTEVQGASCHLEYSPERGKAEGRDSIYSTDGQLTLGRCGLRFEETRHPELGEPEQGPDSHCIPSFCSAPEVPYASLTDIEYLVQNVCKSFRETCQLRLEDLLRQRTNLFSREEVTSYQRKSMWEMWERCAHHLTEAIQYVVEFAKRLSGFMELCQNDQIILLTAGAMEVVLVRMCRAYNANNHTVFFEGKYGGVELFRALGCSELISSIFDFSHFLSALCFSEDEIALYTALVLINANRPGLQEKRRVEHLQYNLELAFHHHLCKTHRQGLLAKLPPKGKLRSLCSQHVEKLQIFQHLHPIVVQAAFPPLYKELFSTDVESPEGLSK
#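 Using a luciferase readout, inhibitors were identified by reduced reporter activity in Drosophila cells coexpressing a copper-inducible Gal4–ROR gamma fusion and UAS-driven Photinus luciferase, incubated 20 hr after 700 uM copper sulfate.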
# FBPA coupling cs: inhibits coupling enzyme system, counter-screen for aldolase hits | AID 2472 | activity change, negative = inhibition, % at 58.2 µM, hits read low | hit rate 0.67% among 290,000 | coupling enzyme system counterscreen, AmpLite Red fluorescence; in the data active means activity change below about -30%
#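 First, compound is pin-transferred into glyceraldehyde-3-phosphate coupling-enzyme reagent at 57.5 uM final and held 10 min at RT. Next, substrate, coupling system and AmpLite Red are added. After 20 min RT, fluorescence (525/598 nm) is read.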
# VP16 counter: inhibits Gal4-VP16 luciferase reporter, ROR gamma counter-screen; Potency, µM (doses to about 53.6 µM), for the others: at the highest dose activity, negative = inhibition, hits mostly inhibitors; hit rate 3.5% among 310,000; Drosophila S2 Gal4-VP16 UAS-luciferase, luminescence, 20 h;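 further: Gal4-VP16 expression switched on by copper sulfate through the metallothionein promoter; potency means the concentration at half of the fitted maximal effect; nearly all actives have a fitted effect of over 50% in size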
# TrxR1 inh: rat TrxR1 inhibition | O89049 | recombinant rTrxR1, NADPH fluorescence consumption, selenite substrate | Potency, µM (top dose mostly 114 µM), for inactives: at the top dose activity change, negative = inhibition, actives largely listed as inhibitors | hit rate 1% among 390,000; further: potency means the concentration at half of the fitted maximal effect; nearly all actives have a fitted effect of over 65% in size
#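 Rat TrxR1 (90 nM in the dispensed reagent) was pre-reduced with 400 uM NADPH for 5 min at room temperature, then incubated with compound for 15 min. After 400 uM selenite was added, NADPH fluorescence (Ex 340/Em 450 nm) was followed for 8 min.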
# * marks the source's active call; other numbers are inactive results; ? = inconclusive; nt = no result given; [ ] = dose if it differs, or a comment. A selection: hits, their analogues and other compounds. The true share with any hit is near 5.9%. Unless noted, the call rests on the fitted dose curve; in most records, active means well fitted curve in the direction sought with a large enough effect; inconclusive means small, poorly fitted or top-dose-only effect, or another doubt; inactive means no such curve, though single readings can be large; an effect the other way counts as inactive or inconclusive. On the % scale 0 is the no-effect control and ±100 the full control effect.
SMILES,TrxR1 substrate,GALK inh,RORg inh,FBPA coupling cs,VP16 counter,TrxR1 inh
COc1cccc2oc3ccc(C#Cc4ccccn4)cc3c(=O)c12,19.5%,nt,?,1.6,?,8.0%
COc1ccc(NC(=O)c2ccc(-c3ccc(-c4noc(C)n4)cc3C)cc2)cc1OCCN(C)C,nt,nt,14.1µM*,1.2,?,nt
COc1ccc(NC(=O)Cn2ncc(Cl)c(Cl)c2=O)cc1S(=O)(=O)N1CCOCC1,-3.0%,-2.3%,?,1.3,?,28.2µM*
O=C(O)c1cncc(SCc2ccccc2)n1,2.0%[57.1 µM],nt,nt,nt,nt,-3.1%[57.1 µM]
COc1ccc(Br)cc1CN1CCN(S(=O)(=O)Cc2ccccc2)CC1,-2.5%,-4.3%,14.3%,nt,-2.0%,14.2%
Cc1cc(CNC(=O)c2cccc([N+](=O)[O-])c2C)c2ccccc2n1,7.3%[57.1 µM],0.9%,-25.7%,1.3,10µM*,11.6%[57.1 µM]
Nc1cccc2cnccc12,3.7%,-1.8%,-9.3%,-37.6*,2.2%,2.8%
C1=C(c2ccccc2)Nc2ncnn2C1c1ccccc1 (configuration not stated),21.4%,nt,nt,nt,nt,31.6µM*
C=CCC(Nc1ccco1)c1ccccc1 (configuration not stated),-0.2%,0.0%,4.0%,-22.7,17.8µM*,-32.3%
O=C(Nc1ccc(O)c(-c2nc3ccccc3o2)c1)C1(c2ccccc2)CCCC1,11.3%[57.1 µM],6.6%,5.62µM*,-6.1,8.91µM*,31.1%[57.1 µM]
CCC(=O)N(CCC(c1ccccc1)c1ccco1)Cc1cccs1 (configuration not stated),9.1%[11.4 µM],-0.1%,12.0%,5.4,9.6%,-40.4%[57.1 µM]
O=C1CCN(CCCc2ccccc2)CCN1[C@H](CO)c1ccccc1,6.0%[57.1 µM],nt,14.2%,2.0,6.0%,24.0%[57.1 µM]
C/C(=N/NS(=O)(=O)c1ccc(Br)cc1)c1c[nH]c2ccccc12,-10.5%,2.3%,-11.2%,nt,-4.4%,-23.6%
Nc1ccc(O)cc1C(=O)OCC(=O)c1ccc(C2CCCCC2)cc1,6.1%,-0.2%,7.08µM*,-3.0,?,1.8%
c1ccc(-c2csc3ncnc(N4CCOCC4)c23)cc1,8.6%[57.1 µM],1.7%,-0.3%,3.9,2.0%,22.9%[57.1 µM]
COc1ccc(Nc2c(-c3ccco3)nc3ccc(C)cn23)cc1,5.7%,-1.9%,17.8µM*,-4.2,-9.2%[10 µM],-9.1%
S=C(N/N=C/c1ccc(Cl)c(Cl)c1)Nc1ccccc1Cl,-12.1%,1.9%,0.316µM*,-2.1,0.794µM*,8.6%[57.1 µM]
COc1cccc(C2=NNC(=NCc3ccccc3)SC2)c1,-10.2%,11.6%,8.91µM*,-1.9,5.4%,?
CCN(C(=O)C1CCCN(c2ncnc3onc(-c4ccc(F)cc4)c23)C1)c1ccccc1 (configuration not stated),12.5%[0.457 µM],nt,nt,nt,nt,11.7%
CC(C)Cn1c(N)c(C(=O)NCC2CCCO2)c2nc3ccccc3nc21 (configuration not stated),67.7%[57.1 µM],1.9%,2.0%,-47.4*,3.3%,9.1%[57.1 µM]
CCOC(=O)COc1ccc2ccccc2c1/C=C/[N+](=O)[O-],-5.6%,-2.0%,12.6µM*,-13.2,6.31µM*,7.08µM*
CCOC(=O)C1(CC2CCCCO2)CCN(Cc2nccn2-c2ccc(OC)cc2)CC1 (configuration not stated),-0.6%[57.1 µM],1.1%,7.08µM*,1.8,?,5.1%[57.1 µM]
CCCOc1ccc(-c2nc(C#N)c(N3CCN(CC)CC3)o2)cc1,77.4%,-2.8%,18.3%,0.1,2.9%,-8.9%
CCn1c(-c2ccc([N+](=O)[O-])cc2)n[nH]c1=S,-10.7%,-2.3%,11.2µM*,-2.1,-24.1%,?
Cc1cc(N/N=C/c2cccc(Cl)c2)nc(NCc2ccccc2)n1,0.8%,nt,?,-1.0,?,9.7%[57.1 µM]
SMILES,TrxR1 substrate,GALK inh,RORg inh,FBPA coupling cs,VP16 counter,TrxR1 inh
Oc1ccc(Br)cc1/C=N/Nc1ncc(-c2ccccc2)cn1,-7.1%,-1.3%,11.2µM*,-0.2,-13.8%,20.0%[57.1 µM]
CC(C)n1c(-c2ccc(N(C)C)cc2)nc2ccccc21,174.7%[57.1 µM],-1.1%,3.98µM*,-1.8,20µM*,30.8%[57.1 µM]
CC1=NN(C(=O)c2ccc(C)cc2)C(O)(C(F)(F)OC(F)(F)F)C1 (configuration not stated),4.4%,-0.8%,6.31µM*,-0.1,11.2µM*,15.3%
COc1ccccc1NC(=O)Cn1c(=O)n(Cc2ccco2)c(=O)c2oc3ccccc3c21,-3.7%,nt,nt,nt,nt,22.1%
COc1ccc(C(C)=O)cc1COC(=O)c1c(C)noc1C,-5.4%,1.2%,-12.3%,0.3,-0.9%,35.5µM*
O=C(N/N=C/c1ccccc1)C(=O)N/N=C/c1ccccc1,-0.7%[57.1 µM],-3.1%,-36.6%,-0.4,-4.8%,9.8%[57.1 µM]
C(CCc1nn[nH]n1)CCC1CCCCC1,6.1%,nt,nt,nt,nt,12.0%
Cc1cc(C)c(NC(=O)CNC(=O)Cc2ccc(S(=O)(=O)N3CCOCC3)s2)c(C)c1,2.5%,nt,nt,nt,nt,-6.1%
CC(=O)c1ccc(NC(=O)c2ccc3nc(-c4ccco4)c(-c4ccco4)nc3c2)cc1,1.4%,-2.6%,-10.5%,-30.2*,9.2%,2.51µM*
CSc1nc2ccc3nc(NC(=O)c4cccs4)sc3c2s1,21.2%,-3.2%,6.31µM*,-0.1,-4.0%,6.6%
COc1ccc(NC(=S)NCCc2c[nH]c3ccccc23)cc1,-7.7%,2.7%,14.1µM*,0.7,12.6µM*,-9.0%
O=C(N/N=C/c1sc2ccccc2c1O)c1ccccc1,-23.9%,-0.3%,1.78µM*,-2.2,1.58µM*,-25.8%
O=C(O)Cc1c[nH]c2ccccc12,-1.6%,nt,nt,nt,nt,-1.3%
CCOc1ccccc1NC(=O)CSc1nnc2[nH]c(=O)cc(-c3ccccc3)n12,44.2%[57.1 µM],nt,nt,nt,nt,-7.6%[57.1 µM]
CC1CC(C)(C)Nc2ccc(N=O)cc21 (configuration not stated),-3.6%[57.1 µM],6.3%,13.3%,-0.3,2.9%,0.891µM*
Cc1cc(O)cc(O)c1C=NCc1ccco1,-21.3%,0.2%,?,4.0,5.62µM*,?
Cc1ccc(-c2nnnn2-c2ccc(C)cc2)cc1,7.9%[57.1 µM],0.2%,0.6%,1.1,5.1%[10 µM],15.2%[57.1 µM]
Oc1ccc(/C=N/Nc2nccnc2Cl)c(O)c1,-9.4%,5.9%,?,1.2,15.8µM*,-7.7%
COc1cc(-c2nnc(NC(=O)c3ccc(S(=O)(=O)N4CCOCC4)cc3)o2)cc(OC)c1OC,nt,6.0%,?,-1.9,?,nt
CCSc1nnc(NC(=O)CCNC(=O)c2ccccc2Cl)s1,13.1%,nt,nt,nt,nt,20.1%
O=C(N/N=C/c1cccs1)c1ccc(-n2cccc2)cc1,-12.0%,3.6%,6.31µM*,2.2,11.2µM*,-6.0%
Cc1ccc2c(c1Br)C(O)(CC(=O)c1ccc(F)cc1)C(=O)N2 (configuration not stated),-11.4%[57.1 µM],nt,nt,nt,nt,-4.9%[57.1 µM]
Cc1ncc(CO)c(/C=N/NC(=O)c2ccccc2Br)c1O,37.6%[57.1 µM],2.7%,10µM*,-1.0,17.8µM*,17.3%
